Screening data deposited in PubChem by The Scripps Research Institute Molecular Screening Center.
Compounds with a hit are over-represented: about 3.5% of the library has one in this group of screens.
MITF primary: blocks human microphthalmia-associated transcription factor. AlphaScreen MITF homodimerization, bead proximity signal. inhibition, % at 2.6 µM. actives 0.91% (n = 650,000). AID 1259374; in the data active = inhibition above about 50%;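 also: 0% = vehicle wells with protein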
FBW7 act: human FBW7 E3 ligase activation, primary screen | AlphaScreen FBW7–phospho-cyclin E peptide binding, activator screen | normalized activity (activation), % at 26.1 µM | actives 0.13% (n = 650,000) | AID 1259310; in the data active = normalized activity above about 1.9%;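 also: purified mutant Fbw7 with reduced substrate affinity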
TEAD-YAP inh: TEAD-YAP interaction inhibition. HEK-TIYL cells, TEAD-Gal4/YAP UAS-luciferase luminescence. AID 1259422. inhibition, % at 9.12 µM. actives 1.4% (n = 640,000); in the data active = inhibition above about 32%;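 also: 0% = median of test compound wells and 100% = reference inhibitor wells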
GPR151 ag: activates the human receptor GPR151 | PathHunter beta-arrestin GPR151 cells, luminescence | activation, % at 11.2 µM | actives 1% (n = 650,000); in the data active = activation above about 4.9%;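 also: 0% = median of compound wells and 100% = cells with positive control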
Target sequence (Q8TDV0 whole entry, looked up): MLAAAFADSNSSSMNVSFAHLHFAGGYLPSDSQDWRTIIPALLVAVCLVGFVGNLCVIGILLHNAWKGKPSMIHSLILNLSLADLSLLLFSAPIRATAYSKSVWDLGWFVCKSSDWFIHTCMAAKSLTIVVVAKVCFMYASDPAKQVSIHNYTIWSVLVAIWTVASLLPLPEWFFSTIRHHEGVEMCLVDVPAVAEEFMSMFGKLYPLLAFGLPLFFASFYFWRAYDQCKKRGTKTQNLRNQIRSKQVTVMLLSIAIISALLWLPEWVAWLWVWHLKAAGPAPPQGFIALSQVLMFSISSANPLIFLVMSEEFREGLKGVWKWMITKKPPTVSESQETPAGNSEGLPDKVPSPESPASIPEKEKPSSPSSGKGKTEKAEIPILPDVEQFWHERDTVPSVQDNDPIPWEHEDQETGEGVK
An asterisk follows results filed as active; ! = not confirmed by another sample.

SMILES | MITF primary | FBW7 act | TEAD-YAP inh | GPR151 ag
Cc1ccc(/C=C2\SC(=S)N(CCCC(=O)O)C2=O)cc1 | 4.4 | -0.3 | 91.6* | 0.7
Clc1cc(Cl)c2c(c1)C1C=CCC1C(c1ccccc1)N2 (stereo unspecified) | 12.4 | 0.1 | 9.7 | -0.1
COc1cc(/C=C2\C(=O)ON=C2c2ccccc2)ccc1OCc1ccc(Cl)cc1 | 31.9 | -0.1 | -46.7 | 2.2
CC(=O)C1C(=O)NC(=Nc2nc3ccccc3s2)NC(=O)C1C(C)=O (stereo unspecified) | 6.8 | -0.1 | -6.4 | 1.0
COc1ccccc1NCC(O)Cn1ccc2ccccc21 (stereo unspecified) | 69.2* | -0.9 | -3.9 | -1.0
CC1=C(C(=O)OCc2ccc3c(c2)OCO3)C(c2ccc(Cl)cc2)NC(=O)N1 (stereo unspecified) | 11.0 | 0.0 | 76.9* | -0.4
Fc1cccc2c1NC(c1ccc(Br)cc1)C1CC=CC21 (stereo unspecified) | 0.8 | 0.0 | 19.1 | -0.4
CN(Cc1cc([N+](=O)[O-])c2cccnc2c1O)C1CCCCC1 | 113.8* | -0.6 | 28.7 | -1.9
Cc1ccccc1N1CCN(Cc2cccnc2)CC1 | 28.2 | 0.0 | 15.2 | 2.8
Cc1cc(Nc2ccc(Cl)cc2)nc(N)n1 | 0.5 | 0.0 | -58.8 | -0.5
O=C(CC1C(=O)NCCN1CC(c1ccccc1)c1ccccc1)NCc1ccccc1 (stereo unspecified) | 3.5 | 0.1 | 10.6 | 0.7
COc1ccc2c(c1)CC(C(=O)Nc1ccc(-c3cn[nH]c3)cc1OCCO)CO2 (stereo unspecified) | 34.1 | 0.8 | 38.7* | 1.4
CCOc1ccc(Br)cc1C(=O)N/N=C/c1cccs1 | 21.7 | 0.2 | 54.9* | -1.5
NC(=O)c1cccc(-c2cnn3c(N4CCCCC4CCO)ccnc23)c1 (stereo unspecified) | -15.1 | -0.8 | -28.4 | 0.9
CCOC(=O)c1ccc(COC(=O)c2ccccc2NC)cc1 | -9.1 | 2.2* | -9.0 | -1.0
CC1CCN(c2cc(NCCC(=O)O)c3c4c(onc24)-c2ccccc2C3=O)CC1 | 54.8* | -0.5 | 31.5 | -1.1
N#Cc1cc([N+](=O)[O-])ccc1NC(=O)COC(=O)/C=C/c1ccc2c(c1)OCO2 | -1.3 | -0.2 | -7.6 | 0.8
O=C(Nc1cccnc1)c1ccc([N+](=O)[O-])cc1Cl | -8.5 | 0.1 | -5.6 | -1.4
c1cn(-c2ccc(Nc3nc4ncnc(Nc5ccc(N6CCOCC6)cc5)c4[nH]3)cc2)cn1 | -5.0 | -0.3 | 31.3 | -3.5
COc1ccc(C(CNC(=O)c2ccc(Br)cc2)N2CCN(C)CC2)cc1 (stereo unspecified) | 13.3 | 0.1 | 9.1 | -0.2
CC1Cc2ccccc2N1CC(=O)Nc1sc2c(c1C#N)CCC2 (stereo unspecified) | -2.3 | -0.1 | 38.3* | 1.0
CCCCC(=O)OCCN1C(=O)c2cccc3c(N4CCOCC4)ccc(c23)C1=O | -31.2 | 3.4* | -23.2 | 1.1
CCC(CO)Nc1ccnc2c(-c3ccoc3)cnn12 (stereo unspecified) | 15.6 | 0.3 | -26.6 | 0.7
N#Cc1c(NC(=O)CSc2ncn[nH]2)sc2c1CCCC2 | 4.4 | -0.1 | 49.0* | -1.5
O=c1cc(CN2CCN(c3ccccc3O)CC2)c2cc(O)c(O)cc2o1 | 89.7* | 0.2 | -4.5 | -0.4
SMILES | MITF primary | FBW7 act | TEAD-YAP inh | GPR151 ag
O=C(Nc1ccc([N+](=O)[O-])cc1Br)c1ccccc1O | 9.7 | -0.1 | 78.1* | -2.3
N#CC1=C(N)Oc2c(sc3ccccc23)C1c1ccc(Cl)cc1Cl (stereo unspecified) | 6.3 | 0.1 | -1.4 | 0.4
CCN(CC)CC(=O)Nc1ccc2c(c1)OCO2 | 3.3 | -0.3 | -2.2 | -0.2
O=C(O)C1Nc2c(O)ccc(Br)c2C2C=CCC12 (stereo unspecified) | 85.7* | -0.3 | 2.0 | -0.1
COc1ccc(S(=O)(=O)Nc2cc(C)ccc2OC)cc1 | 1.1 | -0.1 | 58.0* | -0.4
O=C1OC(c2cccc(Cl)c2)=N/C1=C\c1cccc(Cl)c1 | -13.2 | 0.0 | -11.9 | -0.5
COc1ccc(C(=O)n2c(=S)nc3ccccn32)cc1 | 8.6 | -0.1 | 74.5* | -0.6
CC12CC3CC(C)(C1)CC(CNC(=O)COc1ccccc1)(C3)C2 | 3.5 | 0.0 | 9.3 | 2.2
Cc1ccc(NSc2ccccc2[N+](=O)[O-])cc1 | 3.9 | 0.1 | 56.3* | 0.8
CNC(=O)c1ccccc1Nc1cc(NC(=O)Cc2ccc(F)cc2)ncc1C(F)(F)F | -7.2 | 0.3 | 72.1* | -0.4
COc1cc(OC)cc(C(=O)N/N=C(\C)CC(=O)Nc2ccc(Br)cc2)c1 | 12.6 | 0.0 | 54.3* | 0.8
COc1cc(C)ccc1OCCN1CCNCC1 | 19.9 | -0.1 | 4.0 | 1.2
COc1ccc(-n2cc(C(=O)N(CCC#N)c3ccccc3)c3ccccc3c2=O)cc1 | 1.7 | 0.0 | -7.5 | 0.1
O=c1c2c3c(sc2nc2c4ccccc4c(Cl)nn12)CCCCC3 | -3.7 | 0.0 | -5.5 | -0.3
CCC(C)(C)NC(=O)C1CCN(S(=O)(=O)c2ccc(F)cc2)CC1 | 0.5 | -0.2 | 0.0 | 0.0
Cn1cc(-c2ccc3cnc(Nc4ccc(-n5cnc(C(C)(C)C)n5)cc4)nc3c2)cn1 | -4.6 | -0.3 | 13.9 | 0.7
COc1cccc(N2C(=O)/C(=C/c3ccc([N+](=O)[O-])o3)C(=O)NC2=S)c1 | 70.6* | -0.1 | 12.1 | -1.7
CC(C)(C)c1ccc(-c2nc(-c3c(F)cccc3F)no2)cc1 | -7.6 | 0.1 | 68.5* | 1.3
CN(C)c1ccc(Nc2nc(NCC3CCCO3)c3ccccc3n2)cc1 (stereo unspecified) | 59.8* | -1.2 | 19.2 | 0.4
Cc1cccc(NC(=O)CSc2cn(CCNC(=O)c3cccs3)c3ccccc23)c1 | -6.0 | 0.0 | -4.9 | -1.5
CCOC(=O)CSCc1nc(-c2ccc(C)cc2)oc1C | -5.8 | -0.2 | 79.8* | 0.1
CN(C)C(=O)Cc1ccc(NS(C)(=O)=O)cc1 | -11.9 | -0.2 | 8.6 | -0.8
CC(C)N1CCN(Cc2ccc(OCc3ccccc3)cc2)CC1CCO (stereo unspecified) | 9.4 | 0.0 | -3.2 | -1.1
Cc1nc2ccc(C(=O)NC3CCCCCC3)cc2nc1C | -16.2 | 0.3 | 49.8* | -7.4
Cc1sc2ncnc(Sc3nnc(N)s3)c2c1C | -0.1 | -0.1 | 36.7* | 1.2
COC(=O)Nc1ccc(SCc2ccc(Cl)cc2Cl)cc1 | 14.5 | 0.6 | 6.7 | -1.6
CC(C)(C)/C(=C\c1nc2ccccc2[nH]c1=O)NN | 3.2 | 0.0 | 80.6* | -6.2
CC1=C(C#N)C(c2ccccc2Cl)C2=C(CC(c3ccccc3)CC2=O)N1 (stereo unspecified) | 1.0 | 0.2 | 32.7* | -0.6
COc1cc(-c2nn3cc(-c4ccccc4)nc3s2)cc(OC)c1OC | 4.7 | 0.7 | -29.8 | -0.3
CCCC(=O)NC(c1cccs1)c1ccc2cccnc2c1O (stereo unspecified) | 45.7 | -1.0 | 86.3* | 0.5
